From the supplement of paper PMC3334620 come the findings set out here.

Whole data set: some 33,000 sequences, median “E-score (-0.5 to 0.5)” near -0.021, cut for the highest 2% near 0.32. The full list was thinned out, with the highest values kept by preference.

The test deals with T1, Zap1 (UniProt P47043).
T1 sequence: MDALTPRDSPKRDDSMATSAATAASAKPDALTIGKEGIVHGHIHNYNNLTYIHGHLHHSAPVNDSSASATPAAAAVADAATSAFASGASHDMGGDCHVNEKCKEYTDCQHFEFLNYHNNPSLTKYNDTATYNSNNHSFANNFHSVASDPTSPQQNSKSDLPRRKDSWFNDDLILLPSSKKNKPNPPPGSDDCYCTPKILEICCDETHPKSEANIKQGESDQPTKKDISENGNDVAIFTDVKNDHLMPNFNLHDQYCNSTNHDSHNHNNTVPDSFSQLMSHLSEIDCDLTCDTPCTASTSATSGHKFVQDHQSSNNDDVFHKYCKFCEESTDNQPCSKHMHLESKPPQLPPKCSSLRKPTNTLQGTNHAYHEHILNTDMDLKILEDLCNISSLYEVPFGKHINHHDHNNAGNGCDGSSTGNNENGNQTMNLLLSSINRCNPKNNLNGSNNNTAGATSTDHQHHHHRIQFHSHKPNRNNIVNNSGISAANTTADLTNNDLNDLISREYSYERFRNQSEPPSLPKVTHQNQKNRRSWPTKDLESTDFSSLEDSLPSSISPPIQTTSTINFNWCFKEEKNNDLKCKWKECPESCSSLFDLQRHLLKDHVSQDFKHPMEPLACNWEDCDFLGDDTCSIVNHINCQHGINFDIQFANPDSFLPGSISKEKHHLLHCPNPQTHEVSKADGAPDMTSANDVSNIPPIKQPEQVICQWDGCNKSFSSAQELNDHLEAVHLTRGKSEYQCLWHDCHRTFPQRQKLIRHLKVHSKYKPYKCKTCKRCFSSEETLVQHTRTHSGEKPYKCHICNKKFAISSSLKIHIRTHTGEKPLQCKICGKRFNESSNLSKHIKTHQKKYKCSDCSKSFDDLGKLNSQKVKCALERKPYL
Briefly: PBM E-score (8-mer binding enrichment) (E-score (-0.5 to 0.5)); higher = stronger / more preferred TF binding. The settings on record: protein concentration: 200 nM; construct: GST-full length. Put shortly: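 Universal all-10-mer Agilent arrays, double-stranded by primer extension on fresh or once-stripped slides, were probed with about 100-200 nM GST-tagged yeast transcription factors made by PURExpress. Fluorescent anti-GST detected bound protein, and masliner normalised the scans. E-scores from the Universal PBM Analysis Suite were given to each ungapped eight-base word pooled with its reverse complement.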
As for ATGACTCG, the “PBM E-score” value was -0.115.
For the sequence AGGTAACG, the “PBM E-score” value is 0.19.
Regarding GTTGGTTA, the “PBM E-score” value was found to be 0.316.
Regarding AGGTATAT, the “PBM E-score” value turned out to be 0.115.
As for CCCATAAA, the “PBM E-score” value came out at 0.161.
AGATTGAA: the “PBM E-score” value is -0.0374.
With GATAACGC, the “PBM E-score” value came to -0.11.
Under AGCGTTAG stands -0.147.
Regarding ACCCGGTC, the “PBM E-score” value was determined as -0.0272.
As for GCGGTTAA, the figure is 0.356.
As to GTAACCCA, the “PBM E-score” value was 0.468.
Under CGTTCCCA stands -0.125; under ATGGTTCA, 0.119.
As for ATCATCGC, the “PBM E-score” value was -0.0946.
As for AAACCTAG, the figure is 0.051; as for CATATGGA, -0.057; as for GAATGGCC, 0.188.
As for CGGGTACG, the figure is 0.0198.
For the sequence AATCCTTG, the “PBM E-score” value is 0.0209.
For the sequence TGACCTCA, the “PBM E-score” value was 0.333.
Consider AAGTACGC, for which the “PBM E-score” value was -0.152.
Take AACCTTAC: the “PBM E-score” value was 0.318.
For TCGCGAGA, the “PBM E-score” value is 0.117.
AGTAACCA: the “PBM E-score” value came out at 0.387.
With AGGGTAAT, the “PBM E-score” value is 0.38.
Turning to AAATAACC, the “PBM E-score” value stood at 0.42.
Consider CACCCCTG, for which the “PBM E-score” value was -0.0914.
GAATGACC: the “PBM E-score” value worked out at 0.338.
As for ATACCTCA, the “PBM E-score” value is 0.223.
On to ACCCTGAA, for which the “PBM E-score” value was 0.399.
On to GAAGGGGA, for which the “PBM E-score” value is -0.0649.
As for GCATAAGC, the “PBM E-score” value is -0.0977.
For GAATAAGC, the “PBM E-score” value was -0.182.
On to CACTACCA, for which the “PBM E-score” value was 0.22.
For GCGTAAGC, the “PBM E-score” value is -0.239.
AAGTAACG: the “PBM E-score” value is 0.052.
Regarding GTACTGTA, the “PBM E-score” value came to 0.0704.
As for AACCTTTA, the figure is 0.398.
For AACCTTGG, the “PBM E-score” value came to 0.274.
With AGATAACC, the “PBM E-score” value was determined as 0.435.
Consider AAGTGCTA, for which the “PBM E-score” value was -0.303.
CACCCACC: the “PBM E-score” value amounted to 0.194.
As for ACACCAGT, the figure is -0.0248.
Under GGGTTACA stands 0.468.
As for GCAGTTAC, the “PBM E-score” value is 0.109.
Consider GAGTTATA, for which the “PBM E-score” value was 0.142.
As for CATTGGAG, the figure is -0.0511.
For AGTTATCA, the “PBM E-score” value is 0.186.
As for ACCCAAAG, the figure is 0.271.
Consider CGTACTCA, for which the “PBM E-score” value was -0.0651.
Under ACGTAAGC stands -0.186; under CAACCGCA, 0.106; under GAGTTGCA, -0.0948.
AGAAGGTA: the “PBM E-score” value was 0.286.
For the sequence GTAAAAGA, the “PBM E-score” value was 0.0206.
AAGCAATG: the “PBM E-score” value was 0.0748.
Under AAAACCCG stands 0.131; under CTAATGGC, 0.134; under GAACCTAA, 0.194.
With ATCCTAAT, the “PBM E-score” value came out at 0.0542.
Consider AACCCTTG, for which the “PBM E-score” value is 0.444.
Turning to AGGACATG, the “PBM E-score” value is -0.0235.
In the case of AAACCGAA, the “PBM E-score” value was found to be 0.114.
Take CAGGTGTC: the “PBM E-score” value was -0.0194.
For the sequence ATGGGGTC, the “PBM E-score” value was 0.284.
Under GGGTGACC stands 0.385; under CAGCCCAG, -0.177; under TAAACCTA, 0.137.
As for ACGGTACG, the figure is 0.0714; as for AATGGGCG, -0.204.
With CTGGGGTA, the “PBM E-score” value amounted to 0.269.
On to ACCTACTA, for which the “PBM E-score” value is 0.113.
Consider ATTTTTTC, for which the “PBM E-score” value was 0.0779.
As for GCAAGATA, the figure is 0.0727.
With CCGGGTAA, the “PBM E-score” value worked out at 0.246.
As to CTTAACAC, the “PBM E-score” value is 0.0174.
On to ACCCTTTC, for which the “PBM E-score” value was 0.298.
As for GCGTCGCC, the figure is -0.162; as for AACAGCAA, -0.0172.
In the case of GAGTGTCA, the “PBM E-score” value came out at 0.035.
For AATCGCGG, the “PBM E-score” value amounted to -0.0922.
Regarding AGAGGCCC, the “PBM E-score” value turned out to be -0.108.
As to ACCAGCGG, the “PBM E-score” value came to 0.0819.
In the case of GCCGCGAA, the “PBM E-score” value stood at -0.0427.
For the sequence AGGGTCGC, the “PBM E-score” value was found to be 0.364.
Consider AGCAGGGG, for which the “PBM E-score” value was found to be -0.0612.
